Screening results from PubChem BioAssay.
JMJD2A Tudor inh = inhibitors of human JMJD2A Tudor domain. AID 504339. O75164. AlphaScreen JMJD2A-Tudor / H3K4me3 peptide binding. 390,000 tested, 4.4% active. Potency, µM (series often up to 114 µM), actives largely listed as inhibitors; note: nearly all actives have a fitted effect of over 50% in size
Target sequence (O75164 whole entry, looked up, the tested form may be a part): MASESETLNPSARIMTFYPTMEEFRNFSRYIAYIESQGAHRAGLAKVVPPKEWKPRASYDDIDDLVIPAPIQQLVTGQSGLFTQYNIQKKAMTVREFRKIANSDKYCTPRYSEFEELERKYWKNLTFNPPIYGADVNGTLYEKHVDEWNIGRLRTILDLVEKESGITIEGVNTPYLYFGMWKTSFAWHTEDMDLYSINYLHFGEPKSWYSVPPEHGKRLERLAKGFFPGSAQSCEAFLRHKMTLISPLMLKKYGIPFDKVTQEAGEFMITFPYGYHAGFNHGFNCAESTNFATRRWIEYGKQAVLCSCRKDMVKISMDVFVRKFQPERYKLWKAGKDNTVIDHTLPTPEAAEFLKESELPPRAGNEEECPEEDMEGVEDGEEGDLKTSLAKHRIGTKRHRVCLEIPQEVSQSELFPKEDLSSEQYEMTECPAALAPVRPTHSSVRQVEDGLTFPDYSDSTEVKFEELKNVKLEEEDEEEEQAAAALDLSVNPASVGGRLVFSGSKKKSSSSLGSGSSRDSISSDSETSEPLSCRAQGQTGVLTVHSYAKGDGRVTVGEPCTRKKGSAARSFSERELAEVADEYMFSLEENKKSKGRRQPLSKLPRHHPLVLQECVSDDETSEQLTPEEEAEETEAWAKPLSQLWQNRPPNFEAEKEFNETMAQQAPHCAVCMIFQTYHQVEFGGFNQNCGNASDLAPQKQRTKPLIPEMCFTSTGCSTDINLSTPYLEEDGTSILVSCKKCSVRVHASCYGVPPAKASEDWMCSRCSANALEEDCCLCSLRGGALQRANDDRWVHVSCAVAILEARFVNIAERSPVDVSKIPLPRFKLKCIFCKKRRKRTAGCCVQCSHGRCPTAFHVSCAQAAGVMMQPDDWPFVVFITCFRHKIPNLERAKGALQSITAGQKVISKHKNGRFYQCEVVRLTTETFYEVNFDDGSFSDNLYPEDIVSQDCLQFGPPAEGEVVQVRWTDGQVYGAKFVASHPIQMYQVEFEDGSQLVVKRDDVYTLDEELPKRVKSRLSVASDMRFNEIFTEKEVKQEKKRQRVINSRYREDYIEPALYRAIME
HP1b binding inh = blocks HP1-beta chromodomain binding to methylated histone tails | AlphaScreen HP1-beta / biotin-H3K9me3 peptide binding | 390,000 tested, 0.56% active | Potency, µM (doses to about 114 µM), actives largely listed as inhibitors; note: nearly all actives have a fitted effect of over 70% in size
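AlphaScreen: HP1-beta (50 nM) preformed 30 min with biotin-H3(1-18)K9me3 peptide (50 nM) in PBS pH 7.4, 0.01% Tween-20. Compound added for 30 min at RT, then streptavidin donor/nickel chelate acceptor beads (10 ug/mL) for 30 min.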
GLS inh = glutaminase GLS (human) inhibition | O94925 | GLS enzymatic activity, qHTS titration | Potency, µM (titrated, usually from 45.5 µM), actives largely listed as inhibitors | 410,000 tested, 0.21% active
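Compounds were pin-transferred onto hKGA, after which L-glutamine (1 mM solution) and a detection mix of glutamate oxidase, HRP and Amplex Red were added. Initial and 30 min RT fluorescence reads were collected.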
G9a inh = G9a (human) methyltransferase inhibition. G9a H3K9 monomethylation, AlphaScreen, 2 h. Potency, µM (doses to about 102 µM), usual class: inhibitors. 350,000 tested, 8.8% active. AID 504332; note: nearly all actives have a fitted effect of over 75% in size
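Using a bead-based AlphaScreen, monomethylated H3K9 product from 2 h room-temperature reactions (G9a 20 nM, peptide 500 nM, SAM 20 uM) was detected with 0.5 ug/mL rabbit anti-H3K9me1 antibody.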
BAZ2B inh = BAZ2B (human) inhibition. AlphaScreen BAZ2B-H3K14Ac peptide displacement. Potency, µM (highest dose often 114 µM), most hits filed as inhibitors. 360,000 tested, 4.4% active. AID 504333; note: nearly all actives have a fitted effect of over 60% in size
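BAZ2B 50 nM plus b-H3(5-23)K14Ac 50 nM, PBS pH 7.4/0.01% Tween-20, 30 min RT; compound added (max 110 uM), 30 min RT; streptavidin donor/Ni-chelate acceptor beads 10 ug/mL final, 20 min dark; AlphaScreen read.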
Each line names hits and unclear results; the compound was inactive in the other large screens; ! = a repeat was not active. A selection: hits, their analogues and other compounds. The true share with any hit is near 10%. Calls come from the whole dose curve; as a rule, active = well fitted curve in the direction sought with a large enough effect; inconclusive = small, poorly fitted or top-dose-only effect, or another doubt; inactive = no such curve, though single readings can be large; an effect the other way counts as inactive or inconclusive.

COc1ccc(Cn2cc3c(-c4ccc(F)cc4)nnc-3c3cc(OC)c(OC)cc32)cc1	none
Cc1ccc(-c2cc(C(=O)N/N=C/c3c(C)nn(-c4ccccc4)c3C)[nH]n2)cc1	none (no result: JMJD2A Tudor inh, HP1b binding inh, GLS inh)
Cc1c2c(nc3ccccc13)CCC(C(C)(C)C)C2 (centres undefined)	G9a inh 50µM
O=C(CNC(=O)c1nc[nH]c1C(=O)N1CCNCC1)OCc1ccccc1	JMJD2A Tudor inh 50.1µM, BAZ2B inh 50.1µM
O=S(=O)(Nc1cccc2ccccc12)c1ccc2ccccc2c1	JMJD2A Tudor inh 79.4µM, HP1b binding inh inconclusive (no result: GLS inh, G9a inh, BAZ2B inh)
CC(=O)c1c(C)oc2c(Br)cc(NS(=O)(=O)c3ccc(Br)cc3)cc12	G9a inh inconclusive
C[n+]1cc(C(O)(c2ccccc2)c2ccccc2)n2ccccc21	none (no result: HP1b binding inh, GLS inh, G9a inh, BAZ2B inh)
O=C(CSc1ncnc2sc3c(c12)CCCCC3)NCc1ccco1	G9a inh inconclusive, BAZ2B inh inconclusive
CSc1ccccc1NC(=O)CN(C)C(=O)Cn1c(=O)oc2ccccc21	G9a inh 50µM
Cc1ccc(S(=O)(=O)CCC(=O)OCC(=O)Nc2sccc2C#N)cc1	none (no result: JMJD2A Tudor inh, HP1b binding inh, G9a inh, BAZ2B inh)
COc1ccccc1C1/C(=C(/O)c2ccc(C)cc2)C(=O)C(=O)N1CCN1CCOCC1 (centres undefined)	G9a inh 28µM
O=C(NCCc1ccccc1Cl)c1ccc(Cn2c(=O)c3cccn3c3cccnc32)cc1	JMJD2A Tudor inh inconclusive, G9a inh inconclusive, BAZ2B inh inconclusive
O=C(Cc1ccc([N+](=O)[O-])cc1)N1CCCCCC1	none (no result: BAZ2B inh)
CS(=O)(=O)c1ccc(Cl)c(NC(=O)c2ccc(-n3cncn3)c([N+](=O)[O-])c2)c1	none (no result: JMJD2A Tudor inh, HP1b binding inh, G9a inh, BAZ2B inh)
CCc1ccc(C2=NNC(=Nc3c(C)n(C)n(-c4ccccc4)c3=O)SC2)cc1	G9a inh 25.1µM
CCc1cc2ccccc2nc1SCC(=O)NC1CCCC1	none
CCc1ccc(OC(C)C(=O)N2CCC(c3nc4ccccc4s3)CC2)cc1 (centres undefined)	G9a inh inconclusive
COc1ccc(NC(=O)C(=O)c2cc(C)n(-c3ccc(C)cc3)c2C)cc1Cl	none
CN(CC(=O)Nc1ccc(F)cc1)C(=O)CN1C(=O)NC(CCc2ccccc2)C1=O (centres undefined)	none (no result: JMJD2A Tudor inh, HP1b binding inh, G9a inh, BAZ2B inh)
CN(CCO)c1nc(N)c2c(N)nc3c(c2c1C#N)CC(=O)N3Cc1cccs1	G9a inh inconclusive
O=C(O)c1cccc(NC(=S)NC(=O)c2ccc(-c3ccccc3)cc2)c1	G9a inh 35.5µM
Cc1ccc2oc3c(c(=O)c2c1)C(c1ccc(O)cc1)N(CCCN(C)C)C3=O (centres undefined)	none
Cc1ccc(N2C(N)=C(C#N)C(c3cc(CN4CCOCC4)cs3)C3=C2CC(C)(C)CC3=O)cc1 (centres undefined)	G9a inh 50.1µM
O=C(NCc1ccccn1)c1cc(-c2ccc(-c3ccccc3)cc2)nc2ccccc12	JMJD2A Tudor inh inconclusive, G9a inh 3.2µM, BAZ2B inh inconclusive
N#Cc1ccc(NC(=O)COC(=O)CCc2nc3ccccc3c(=O)[nH]2)cc1	G9a inh 50µM
Cc1ccc(-c2nc3ccccc3o2)cc1NC(=S)NC(=O)/C=C/c1ccco1	JMJD2A Tudor inh inconclusive, G9a inh inconclusive
CCN(CC)CCCNC(=O)c1ccc2nc(CCc3ccccc3)oc2c1	none
CN(C)S(=O)(=O)n1cc(/C=C(\NC(=O)c2ccccc2F)C(=O)N2CCCCC2)c2ccccc21	none (no result: JMJD2A Tudor inh, HP1b binding inh, G9a inh, BAZ2B inh)
O=C(N=C1c2ccccc2CN1c1ccccc1)c1cccc([N+](=O)[O-])c1	JMJD2A Tudor inh inconclusive, G9a inh 50µM
O=[N+]([O-])c1ccc(S(=O)(=O)NCC(c2cccnc2)N2CCc3ccccc3C2)cc1 (centres undefined)	G9a inh 50µM, BAZ2B inh inconclusive
COc1ccc(C(N)c2csc(Nc3ccc(C(=O)NCCCO)cn3)n2)cc1 (centres undefined)	none (no result: JMJD2A Tudor inh, HP1b binding inh, G9a inh, BAZ2B inh)
N=c1n(CCN2CCCCC2)c2ccccc2n1CC(=O)c1cccc([N+](=O)[O-])c1	G9a inh 44.7µM, BAZ2B inh inconclusive
CCCn1c(/C=N/Nc2nc3ccccc3[nH]2)nc2ccccc21	BAZ2B inh inconclusive
Cc1cccc(C)c1NCc1n[nH]c(=S)n1-c1ccccc1	JMJD2A Tudor inh 40µM, G9a inh 11µM
O=c1c2ccccc2cnn1Cc1n[nH]c(=S)n1-c1ccc(F)cc1	JMJD2A Tudor inh 6.3µM, G9a inh 7.9µM
Cc1ccc(NCc2cccnc2)cc1	JMJD2A Tudor inh 40µM, G9a inh 56µM, BAZ2B inh inconclusive
COc1ccc(C2Nc3ccccc3C(=O)N2C2CCCC2)cc1COc1ccc(NC(C)=O)cc1 (centres undefined)	JMJD2A Tudor inh 50.1µM (no result: HP1b binding inh, GLS inh, G9a inh, BAZ2B inh)
Cc1ccc(S(=O)(=O)N2CCN(C(=O)COC(=O)/C=C/c3ccc(OC(F)F)cc3)CC2)cc1	none (no result: G9a inh, BAZ2B inh)
CC(=O)c1ccc2noc(-c3ccc(Cl)cc3)c2c1	G9a inh inconclusive
COc1cc(C[C@@H](C)[C@@H](C)Cc2ccc(O)c(OC)c2)ccc1O	JMJD2A Tudor inh inconclusive (no result: G9a inh, BAZ2B inh)
CCCC[C@@H]1CNC(=O)C(=O)N1CCCCC1CCCCC1	none (no result: JMJD2A Tudor inh, HP1b binding inh, G9a inh, BAZ2B inh)
O=c1c(-c2ccccc2)nc2cnc(N3CCNCC3)nc2n1-c1ccccc1	none (no result: JMJD2A Tudor inh, HP1b binding inh, GLS inh, BAZ2B inh)
CCc1ccc2c(c1)NC(c1ccc(F)cc1)=NC(c1ccncc1)=N2	none
CCOc1ccc(N2C(=O)c3cccnc3C2Nc2ccc(Cl)cc2)cc1 (centres undefined)	none
Cc1cccc(C(=O)N[C@H](C(=O)OCc2cc(=O)n3c(n2)sc2ccccc23)C(C)C)c1	JMJD2A Tudor inh inconclusive, BAZ2B inh 40µM
Cc1ccc(OCCN2CCN(c3nc(NCc4ccco4)c4ccccc4n3)CC2)cc1	JMJD2A Tudor inh 56.2µM, G9a inh inconclusive, BAZ2B inh inconclusive
Cc1ccc(NC(=O)c2cnc3cc(C)ccn3c2=O)c(C)c1	none
COc1cccc(/C=N/n2c(COc3ccccc3)n[nH]c2=S)c1O	JMJD2A Tudor inh 50µM, HP1b binding inh inconclusive, G9a inh 16µM
Cc1cc(C)cc(NS(=O)(=O)c2ccc(NC(=S)NC(=O)c3ccc(Br)o3)cc2)c1	JMJD2A Tudor inh inconclusive, HP1b binding inh inconclusive, G9a inh inconclusive
CCSc1nnc(NC(=O)CSc2sc3c(O)cc(=O)[nH]c3c2C#N)s1	JMJD2A Tudor inh inconclusive, G9a inh inconclusive, BAZ2B inh 79µM
O=C(O)CSc1ccc(NC(=O)Nc2ccccc2F)cc1	none
O=C1C(=O)N(CCN2CCOCC2)C(c2ccc(Cl)c(Cl)c2)/C1=C(/O)c1ccc2c(c1)OCO2 (centres undefined)	G9a inh inconclusive
CCOc1ccc2nc(SCC)[nH]c2c1	BAZ2B inh 89.1µM
COc1ccc(NS(=O)(=O)c2ccc3oc(SC)nc3c2)cc1	HP1b binding inh inconclusive, G9a inh 39.8µM
CC1CCN(CCCCOc2ccccc2-c2ccccc2)CC1	JMJD2A Tudor inh 4.5µM, HP1b binding inh inconclusive, G9a inh 13µM, BAZ2B inh 79µM
O=S(=O)(NNc1ccc(F)cc1F)c1cccc(Cl)c1	JMJD2A Tudor inh 10µM, HP1b binding inh inconclusive, GLS inh inconclusive, G9a inh 1.26µM, BAZ2B inh inconclusive
CCOc1cccc(-c2c(C(=O)N/N=C/c3ccoc3)nnn2-c2nonc2N)c1	JMJD2A Tudor inh 25µM, GLS inh inconclusive, BAZ2B inh 79µM
COc1ccc(CCN2CC(C(=O)OCc3ccccc3Cl)CC2=O)cc1OC (centres undefined)	none (no result: G9a inh, BAZ2B inh)
Cn1c(=O)n(C)c2cc([N+](=O)[O-])c(N3CCN(C(=O)c4ccccc4Cl)CC3)cc21	BAZ2B inh 50.1µM
